From PubChem BioAssay
KB-V1 cytotox = qHTS assay for MDR1-selective chemotherapeutics: Primary screen using the drug-selected MDR subline cells KB-V1 | KB-V1 MDR cells viability, CellTiter-Glo, 72 h | Potency, µM (titrated, usually from 46.1 µM), usual class: cytotoxic | 400,000 compounds, 3.4% hits | AID 1347076, 2019; also: % is scaled to controls: 0 for no effect and ±100 for the full control effect; nearly all actives have a fitted effect of over 60% in size
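In this primary screen, KB-V1 cells overexpressing P-gp are incubated with library compounds (lowest to highest concentration) for 72 h at 37 degrees C before a luminescent ATP viability read.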
ATXN2 expr inh = Primary qHTS for Inhibitors of ATXN expression; Potency, µM (doses to about 57 µM), for the others: at the highest dose activity change, negative = inhibition, usual class: inhibitors; 360,000 compounds, 0.72% hits; HEK-293 ATXN2-luciferase reporter, luminescence, 24 h; also: % is scaled to controls: 0 for no effect and ±100 for the full control effect; nearly all actives have a fitted effect of over 55% in size
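ATXN2-luciferase reporter cells (luciferase flanked by upstream and downstream ATXN2 gene portions) were treated 24 h at 37 °C with compounds at up to 57 uM. SteadyGlo luminescence gave expression; GF-AFC fluorescence gave viability.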
HepG2 viability = qHTS for Inhibitors of TGF-b: Cytotox Counterscreen; 410,000 compounds, 0.76% hits; Potency, µM (series often up to 46.1 µM), inactives show at the top dose activity change, negative = cytotoxicity, most hits filed as cytotoxic; HepG2 CAGA-GFP viability, ATP luminescence, 18 h
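HepG2 CAGA-GFP cells (1000/well, DMEM with 1% FBS) received compound, then TGF-beta at 500 pg/mL final, and were incubated 18 hours at 37 degrees C. Viability was read by CellTiter-Glo luminescence. Media-only wells were set as complete cell-killing and DMSO as no toxicity.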
TGFb inhibitor = qHTS for Inhibitors of TGF-b | HepG2 CAGA-GFP TGF-b/SMAD3 reporter, GFP fluorescence, 18 h; TGF-beta stimulated, 500 pg/mL final | Potency, µM (doses to about 46.1 µM), inactives show top-dose activity, negative = inhibition, most hits filed as inhibitors | 410,000 compounds, 1.2% hits | AID 588855, 2011; also: % is scaled to controls: 0 for no effect and ±100 for the full control effect; nearly all actives have a fitted effect of over 65% in size
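Using HEPG2 CAGA-GFP reporter cells at 1000 cells/well, we pinned test compounds, stimulated with recombinant TGF-beta (500 pg/mL final) and measured total well GFP after 18 h.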
KB-3-1 cytotox = qHTS assay for MDR1-selective chemotherapeutics: Primary screen using the parental adenocarcinoma cell KB-3-1; KB-3-1 viability, CellTiter-Glo ATP luminescence, 72 h; Potency, µM (doses to about 46.1 µM), actives largely listed as cytotoxic; 400,000 compounds, 1.4% hits; also: % is scaled to controls: 0 for no effect and ±100 for the full control effect; nearly all actives have a fitted effect of over 60% in size
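Screening of KB-3-1 cells (DMEM, 10% FBS, phenol-red free) ran from lowest to highest compound concentration; after 72 h at 37 °C viability was read luminescently and curves fitted.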
ATXN viability = Viability Counterscreen for Primary qHTS for Inhibitors of ATXN expression | Potency, µM (series often up to 56.7 µM), actives largely listed as cytotoxic | S2 cells (HEK-293 line with an ATXN2-luciferase reporter) viability, CellTiter-Fluor protease fluorescence, 24 h | 400,000 compounds, 0.49% hits; also: nearly all actives have a fitted effect of over 40% in size
The depositor's hits bear a star; i = inactive; ? = inconclusive; nt = no result shown; [ ] = remark or other dose. Hits are enriched below; roughly 5.9% of the tested compounds scored in any of these assays. Calls follow the shape of the dose curve; as a rule, active = well fitted curve in the direction sought with a large enough effect; inconclusive = small, poorly fitted or top-dose-only effect, or another doubt; inactive = no such curve, though single readings can be large; an effect the other way counts as inactive or inconclusive. Potency is read from the fitted curve at half-maximal effect.

SMILES	KB-V1 cytotox	ATXN2 expr inh	HepG2 viability	TGFb inhibitor	KB-3-1 cytotox	ATXN viability
CCOc1cc(-c2noc(N)c2C(=O)OC)cc(OCC)c1OCC	12µM*	-5%	5%	-2%	i	?
O=C(/C=C/c1ccc(O)c(O)c1)O[C@@H]1C[C@@](OC(=O)/C=C/c2ccc(O)c(O)c2)(C(=O)O)C[C@@H](O)[C@@H]1O	nt	6%	nt	nt	nt	i
CCCCCCCCCCCCCCCCCC(=O)OCCO	nt	nt	nt	nt	nt	i
CCc1c(-c2ccc(OC)cc2)ncn1Cc1cccc(-c2ccccc2)c1	16µM*	nt	nt	nt	?	nt
O=C(O)c1ccc(-n2nncc2-c2ccco2)cc1	i	0%	14%	12%	i	?
COc1cc(N2CCC(N3CCN(C)CC3)CC2)ccc1Nc1ncnc(Nc2ccccc2S(=O)(=O)C(C)C)n1	nt	27µM*	nt	nt	nt	nt
Cc1cccc(C(=O)OC(C)C(=O)N2CCc3ccccc3C2)c1C (stereo not drawn)	18µM*	4%	-5%	-30%	i	?
COc1cc(C(=O)N/N=C/c2cn(Cc3ccccc3)c3ccccc23)ccc1O	i	-6%	-6%	-19%	i	i
Cc1nn2c(=O)cc(COC(=O)c3ccc(NC(=O)c4cccs4)cc3)nc2s1	nt	nt	-35%	-18%	nt	nt
O=C(Nc1ncc(Cc2ccc(C(F)(F)F)cc2)s1)c1ccc(-c2cccc([N+](=O)[O-])c2)o1	4.6µM*	-18%	23%	-1%	i	?
CCOCc1c(C(=O)Nc2cc(OCC)c(N3CCOCC3)cc2OCC)oc2ccccc12	i	6%	-17%	-26%	i	i
c1ccc(Nc2cc(Nc3ccccc3)[nH]n2)cc1	i	3%	10µM*	16µM*	i	?
COC1=C(C(=O)O)N2C(=O)[C@@H](NC(=O)[C@H](N)C3=CCC=CC3)[C@H]2SC1	nt	nt	nt	nt	nt	i
CCOC(=O)C1=C(O)c2ccccc2C(=O)/C1=C\c1ccc(CC)cc1	?	?	-53%	-6%	12µM*	?
Cc1ccc(NS(=O)(=O)c2cccc(C(=O)NNC(=O)NC3CCCCC3)c2)c(C)c1	i	7%	-12%	?	i	i
O=C(Cn1c(=O)c(=O)n(Cc2ccccc2)c2ccc(Cl)cc21)Nc1ccc(F)cc1F	i	-20%[11.3 µM]	-8%	0%	?	i
CCn1c(SCC(=O)NC2CCCCC2)nc2c(c1=O)SC(C)C2 (stereo not drawn)	2.3µM*	-12%	1%	-1%	i	i
COCCSc1nnc(NC(=O)Cc2cccs2)s1	i	-1%	2%	4%	i	i
COc1ccc(CNC(=O)Nc2ccc3c(c2)N(C)C(=O)c2ccccc2S3)cc1	nt	nt	-32%	-22%	nt	nt
CCN(Cc1ccccc1)S(=O)(=O)c1ccc(C(=O)Nc2nnc(C3CC3)o2)cc1	i	20µM*	-34%	-12%	?	i
CC(C)c1ccc(C2(C)NC(=O)N(CC(=O)NCC3COc4ccccc4O3)C2=O)cc1 (stereo not drawn)	16µM*	-2%	-2%	-32%	i	i
COc1cccc2nc(-c3cccs3)nc(NN3C(=O)C=C(C)C3=O)c12	nt	6.1µM*	nt	nt	nt	nt
O=C(COc1ccc(S(=O)(=O)N2CCOCC2)cc1)N1CCc2ccccc2C1	?	nt	38%	15%	i	i
Cc1ccc(Nc2c(-c3ccccn3)nc3cccc(C)n23)cc1	6.5µM*	6.3µM*	-36%	?	5.2µM*	?
Cc1ccc(NC(=O)CN2C(=O)c3cccnc3Oc3ccc(Cl)cc32)cc1	i	nt	-10%	0%	i	nt
SMILES	KB-V1 cytotox	ATXN2 expr inh	HepG2 viability	TGFb inhibitor	KB-3-1 cytotox	ATXN viability
Cc1cccc(NCc2nc3ccccc3n2CCOc2ccccc2C)c1	i	?	-47%	11µM*	i	?
C/C(=N\Nc1ccc(Cl)cc1)c1ccccn1	?	28%	0%	-9%	i	i
O=C(O)c1ccc(C=NNC(=O)c2cccc3ccccc23)cc1	i	4%	3%	-22%	i	i
COc1cc(NC(=O)c2c(-c3ccccc3Cl)noc2C)c2ncccc2c1	i	2%	-20%	-9%	i	i
Nn1c(Cc2cccc3ccccc23)nnc1SCc1ccccc1	16µM*	2%	3%	-22%	i	i
Oc1ccc(-c2nc(-c3ccccc3)c(-c3ccc(Br)cc3)[nH]2)cc1	i	?	-111%	?	i	?
Cc1c(CCOC(=O)c2ccc(N3CCOCC3)c([N+](=O)[O-])c2)sc[n+]1CC#N	?	?	-27%	?	21µM*	?
C=CCC[C@@H](Cc1ccc(F)cc1)C(=O)OC[C@@H]1CCCN1C(=O)[C@@H](CC=C)CC(=O)N(CCO)Cc1ccccc1	?	?	13µM*	?	i	?
N#CC(c1nc2ccccc2nc1N1CCCC1)S(=O)(=O)c1ccccc1 (stereo not drawn)	21µM*	-2%	-22%	-14%	?	?
Cc1nn(C)cc1CN(C)C(=O)c1nn2c(c1Cl)NC(c1cccs1)CC2C(F)(F)F (stereo not drawn)	18µM*	-11%	-1%	-3%	i	i
CCc1ccc2[nH]c(=O)c(CN(Cc3cccnc3)Cc3nnnn3Cc3ccccc3)cc2c1	i	nt	-7%	-13%	i	nt
O=c1c2cc([N+](=O)[O-])ccc2sn1-c1ccccc1	i	23%	-7%	-12%	i	i
COc1ccc(NC(=S)c2ccncc2)cc1	18µM*	-14%	3%	-14%	?	i
CCOC(=O)/C=C1\CN(Cc2ccc(OC)cc2)S(=O)(=O)c2ccc(C(F)(F)F)cc21	?	nt	-31%	?	i	nt
CCCCCn1c(=N)n(CC(O)COc2cccc(C)c2)c2ccccc21 (stereo not drawn)	?	32µM*	-107%	?	i	20µM*
COc1ccc(OC)c(CN2CCN(C(=O)c3cccc(S(=O)(=O)Nc4ccc(F)cc4)c3)CC2)c1	15µM*	-3%	-6%	-10%	?	i
O=C(c1ccc(OC2CCN(Cc3ccccc3C(F)(F)F)CC2)cc1)N1CCCCC1	16µM*	-30%	-79%	?	?	i
COc1ccccc1NS(=O)(=O)c1ccc(-c2cc(C)no2)s1	?	nt	6%	-6%	7.3µM*	i
Cc1ncc2c(c1CNC(=O)c1cncs1)CCN(C(=O)c1csc(-c3cccs3)n1)C2	nt	nt	nt	nt	nt	i
